PubChem BioAssay (EPA / NIEHS)
Results filed as inconclusive are left out. Active and inactive are the calls of the source. The calls were made as follows, unless noted: active = hit-call score of the fitted dose curve at least 0.9, where 1 is the maximum; inactive = score below 0.9.

How the values were obtained:
[1] = ACEA_ER_80hr: ACEA Biosciences xCELLigence Real-Time Cell Analysis on Estrogen Receptor Agonism for Proliferation (AID 2282667; active = hit-call score of the fitted dose curve at least 0.9, where 1 is the maximum); conditions: T47D proliferation, impedance (xCELLigence), 80 h
In short: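 Cell-growth kinetics were measured by impedance in T47D cells treated continuously with compound (top 100 uM final, 1:4 steps, 8 points). Activity at 80 h was scored as signal gain over the DMSO baseline.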

[2] = ATG_CRE_CIS: Attagene CIS-FACTORIAL HepG2 Assay for human cAMP Responsive Element (CRE) binding protein 3 (AID 2282926); conditions: HepG2 CRE cis-reporter, Attagene multiplexed mRNA; actives raise or lower the signal
In short: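 We dosed HepG2 cells bearing multiple cis-promoter reporter units for 24 h and measured reporter mRNA by RT-PCR with capillary electrophoresis detection. Bidirectional concentration-response fitting used DMSO as negative control.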

[3] = molecular target: CCAAT/enhancer-binding protein beta (Homo sapiens) (UniProt P17676); assay: ATG_C_EBP_CIS: Attagene CIS-FACTORIAL HepG2 Assay for human CCAAT/Enhancer Binding Protein (C/EBP) beta (AID 2282927); conditions: HepG2 Attagene cis-factorial transcription factor reporter; actives raise or lower the signal
Chain of CCAAT/enhancer-binding protein beta (Homo sapiens) (P17676 whole entry, looked up, the tested form may be a part): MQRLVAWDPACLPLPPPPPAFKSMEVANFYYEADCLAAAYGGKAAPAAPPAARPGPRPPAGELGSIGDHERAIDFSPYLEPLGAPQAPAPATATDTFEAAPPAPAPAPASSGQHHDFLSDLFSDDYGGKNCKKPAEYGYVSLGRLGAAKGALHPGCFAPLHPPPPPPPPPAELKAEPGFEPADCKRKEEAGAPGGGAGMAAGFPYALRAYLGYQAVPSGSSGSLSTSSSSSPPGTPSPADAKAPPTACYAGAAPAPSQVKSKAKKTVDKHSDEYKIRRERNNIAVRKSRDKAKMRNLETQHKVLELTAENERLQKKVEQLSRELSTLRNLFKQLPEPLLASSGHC
In short: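 Endogenous C/EBPb-driven reporter transcripts measured in transfected human HepG2 cells at 24 h via RT-PCR and capillary electrophoresis of labelled fragments. Activity fitted in both directions relative to DMSO baseline.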

[4] = ATG_CMV_CIS: Attagene CIS-FACTORIAL HepG2 Assay for human CMV (Internal Marker) (AID 2282928); conditions: HepG2 CMV promoter reporter, transcription factor profiling; actives raise or lower the signal;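 also: endpoint acts as a background internal control marker rather than a target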
In short: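 Cell system: HepG2, transiently transfected multiple reporter units under cis promoters. Exposure: 24 h. Detection: RT-PCR, FAM labeling, HpaI digestion, capillary electrophoresis. Analysis: bidirectional, DMSO baseline.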

[5] = ATG_DR4_LXR_CIS: Attagene CIS-FACTORIAL HepG2 Assay for human Liver X Receptor (LXR), DR4 submotif (AID 2282929); conditions: HepG2 Attagene DR4 cis-reporter, mRNA transcription; actives raise or lower the signal
In short: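 After transient transfection with multiplexed cis-promoter reporter units, HepG2 cells received test chemicals for 24 h. Reporter mRNA induction, detected by fluorescence after RT-PCR and capillary electrophoresis, was scored relative to DMSO.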

[6] = molecular target: Aryl hydrocarbon receptor (Homo sapiens) (UniProt P35869); assay: ATG_Ahr_CIS: Attagene CIS-FACTORIAL HepG2 Assay for human Aryl Hydrocarbon Receptor (Ahr) (AID 2282930); conditions: HepG2 AhR cis-factorial reporter transcription; actives raise or lower the signal
Chain of Aryl hydrocarbon receptor (Homo sapiens) (P35869 whole entry, looked up): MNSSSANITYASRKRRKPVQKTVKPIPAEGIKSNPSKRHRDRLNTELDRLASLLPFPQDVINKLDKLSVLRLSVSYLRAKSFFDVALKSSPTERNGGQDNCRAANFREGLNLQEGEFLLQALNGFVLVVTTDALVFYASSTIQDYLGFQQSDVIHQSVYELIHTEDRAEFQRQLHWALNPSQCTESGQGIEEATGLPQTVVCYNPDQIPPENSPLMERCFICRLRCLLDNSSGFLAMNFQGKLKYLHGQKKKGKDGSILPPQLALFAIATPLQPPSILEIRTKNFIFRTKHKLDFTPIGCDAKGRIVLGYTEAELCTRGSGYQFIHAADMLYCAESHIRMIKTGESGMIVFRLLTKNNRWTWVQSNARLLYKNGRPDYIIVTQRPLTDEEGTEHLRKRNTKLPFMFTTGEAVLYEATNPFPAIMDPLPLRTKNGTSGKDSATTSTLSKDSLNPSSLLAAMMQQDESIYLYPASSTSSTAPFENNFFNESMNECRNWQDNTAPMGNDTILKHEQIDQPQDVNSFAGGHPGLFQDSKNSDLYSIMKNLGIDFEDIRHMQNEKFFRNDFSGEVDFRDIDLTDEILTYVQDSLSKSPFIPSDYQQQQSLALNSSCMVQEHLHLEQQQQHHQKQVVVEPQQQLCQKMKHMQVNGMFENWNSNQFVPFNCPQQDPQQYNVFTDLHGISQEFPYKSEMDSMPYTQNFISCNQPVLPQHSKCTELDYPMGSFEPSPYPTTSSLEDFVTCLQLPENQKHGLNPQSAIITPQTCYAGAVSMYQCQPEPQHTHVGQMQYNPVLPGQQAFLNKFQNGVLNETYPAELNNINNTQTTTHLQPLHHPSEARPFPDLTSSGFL
In short: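 Reporter mRNA levels, quantified by RT-PCR and fluorescent capillary electrophoresis, reflect endogenous AhR transcriptional activity in HepG2 cells carrying transfected cis-promoter reporter constructs. Readout at 24 h post-dose; gain or loss fitted against DMSO baseline.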

[7] = ATG_AP_1_CIS: Attagene CIS-FACTORIAL HepG2 Assay for human Activator Protein 1 (AP-1) (AID 2282931); conditions: HepG2 Attagene cis-factorial AP-1 reporter mRNA; actives raise or lower the signal
In short: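 After 24 h incubation with test chemical, RNA from transfected HepG2 cells was reverse-transcribed, amplified, fluorescently labelled and digested before capillary electrophoresis. Reporters were driven by cis-regulatory promoters; activity fitted bidirectionally versus DMSO.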

[8] = ATG_AP_2_CIS: Attagene CIS-FACTORIAL HepG2 Assay for human Activator Protein 2 (AP-2) (AID 2282932); conditions: HepG2 AP-2 cis-reporter, Attagene transcription factor profiling; actives raise or lower the signal
In short: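 HepG2, transient MRTU transfection, cis-regulated reporters; 24 h compound exposure; RNA isolated, RT-PCR, 6-FAM labelling, HpaI digest, CE fluorescence. DMSO = negative control/baseline, bidirectional fit.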

[9] = ATG_BRE_CIS: Attagene CIS-FACTORIAL HepG2 Assay for human Bone Morphogenetic Protein (BMP) Response Element (BRE) (AID 2282933); conditions: HepG2 BMP response element reporter, Attagene transcription factor profiling; actives raise or lower the signal
In short: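 Read-out: reporter mRNA induction quantified by RT-PCR and capillary electrophoresis after 24 h chemical exposure of transfected HepG2 cells. Endogenous factor activity on the BMP response element; gain or loss fitted against DMSO baseline.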

[10] = molecular target: Retinoic acid receptor alpha (Homo sapiens) (UniProt P10276); assay: ATG_DR5_RAR_CIS: Attagene CIS-FACTORIAL HepG2 Assay for human Retinoic Acid Receptor Alpha (RARE), DR5 submotif (AID 2282934); conditions: HepG2 Attagene cis-factorial RARE DR5 reporter, mRNA; actives raise or lower the signal
Chain of Retinoic acid receptor alpha (Homo sapiens) (P10276 whole entry, looked up): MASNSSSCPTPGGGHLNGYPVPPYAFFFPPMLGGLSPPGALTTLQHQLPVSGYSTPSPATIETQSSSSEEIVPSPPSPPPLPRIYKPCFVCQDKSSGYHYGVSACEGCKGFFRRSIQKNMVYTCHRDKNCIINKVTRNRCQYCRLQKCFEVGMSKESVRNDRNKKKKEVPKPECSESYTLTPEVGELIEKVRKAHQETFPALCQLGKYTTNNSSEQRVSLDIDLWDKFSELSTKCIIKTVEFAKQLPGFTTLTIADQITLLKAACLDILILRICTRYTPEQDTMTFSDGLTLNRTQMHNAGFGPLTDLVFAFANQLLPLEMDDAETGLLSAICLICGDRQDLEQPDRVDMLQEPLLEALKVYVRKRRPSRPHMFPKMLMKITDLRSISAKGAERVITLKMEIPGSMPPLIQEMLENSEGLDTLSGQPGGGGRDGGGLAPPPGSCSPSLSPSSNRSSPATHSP
In short: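 Reporter transcripts from a DR5-regulated unit, measured via RT-PCR plus capillary electrophoresis, reflect endogenous RAR activity in transiently transfected human HepG2 liver cells. Exposure lasted 24 h; gain or loss of signal scored against DMSO.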

[11] = molecular target: Transcription factor E2F1 (Homo sapiens) (UniProt Q01094); assay: ATG_E2F_CIS: Attagene CIS-FACTORIAL HepG2 Assay for human E2F Transcription Factor 1 (AID 2282935); conditions: HepG2 Attagene cis-reporter, E2F reporter RNA transcripts; actives raise or lower the signal
Chain of Transcription factor E2F1 (Homo sapiens) (Q01094 whole entry, looked up): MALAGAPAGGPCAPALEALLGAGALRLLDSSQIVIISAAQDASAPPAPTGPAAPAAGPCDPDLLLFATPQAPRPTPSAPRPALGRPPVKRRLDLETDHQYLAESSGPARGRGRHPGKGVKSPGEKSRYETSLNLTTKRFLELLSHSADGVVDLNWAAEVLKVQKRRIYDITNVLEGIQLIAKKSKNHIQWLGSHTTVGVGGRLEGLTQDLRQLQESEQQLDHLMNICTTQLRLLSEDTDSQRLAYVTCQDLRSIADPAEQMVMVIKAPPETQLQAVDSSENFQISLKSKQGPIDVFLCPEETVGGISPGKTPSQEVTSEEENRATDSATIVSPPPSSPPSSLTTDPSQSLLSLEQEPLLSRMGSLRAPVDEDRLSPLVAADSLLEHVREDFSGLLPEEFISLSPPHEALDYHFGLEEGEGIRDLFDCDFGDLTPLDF
In short: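 Cis-element reporter mRNA induction in transiently transfected HepG2, 24 h exposure. Activity fitted in both directions relative to DMSO negative control.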

[12] = ATG_E_Box_CIS: Attagene CIS-FACTORIAL HepG2 Assay for human Enhancer Box (E-box) (AID 2282936); conditions: HepG2 E-box cis-reporter transcription, actives raise or lower the signal
In short: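 Cells: HepG2 (human liver), transient MRTU transfection. Exposure 24 h. RNA → oligo(dT) RT → PCR → 6-FAM label → HpaI → CE. Activity fitted both directions relative to DMSO.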

[13] = ATG_M_61_CIS: Attagene CIS-FACTORIAL HepG2 Assay for M61 Transcription Factor (Internal Marker) (AID 2282937); conditions: HepG2 Attagene CIS-FACTORIAL M61 internal marker reporter; actives raise or lower the signal
In short: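 Using transiently transfected HepG2 liver cells, reporter transcript levels were assessed 24 h post-dosing by RT-PCR and capillary electrophoresis. Changes in either direction were fitted relative to DMSO controls.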

[14] = ATG_EGR_CIS: Attagene CIS-FACTORIAL HepG2 Assay for human Early Growth Response 1 (EGR1) (AID 2282938); conditions: HepG2 Attagene CIS-FACTORIAL EGR reporter mRNA; actives raise or lower the signal
In short: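 Fluorescent capillary-electrophoresis signal of reporter cDNA fragments serves as read-out. HepG2 cells bear transiently transfected cis-promoter reporter units and are exposed 24 h; gain- or loss-of-signal is fitted against DMSO.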

[15] = ATG_M_19_CIS: Attagene CIS-FACTORIAL HepG2 Assay for M19 Transcription Factor (Internal Marker) (AID 2282939); conditions: HepG2 Attagene CIS-FACTORIAL M19 internal marker reporter; actives raise or lower the signal
In short: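 Readout: fluorescent reporter-transcript fragments by capillary electrophoresis after RT-PCR. Human HepG2 liver cells carried transfected MRTU constructs reporting endogenous transcription-factor activity; exposure 24 h. Gain or loss of signal fitted relative to DMSO.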

[16] = ATG_ERE_CIS: Attagene CIS-FACTORIAL HepG2 Assay for Estrogen Response Element (ERE) (AID 2282940); conditions: HepG2 ERE cis-reporter, Attagene RNA transcript; actives raise or lower the signal
In short: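 Readout: reporter mRNA induction by RT-PCR, FAM-labelled primer extension, HpaI digestion and capillary electrophoresis, 24 h after dosing transfected HepG2 cells. Endogenous transcription factors act on cis-element-regulated reporters. Gain or loss fitted against DMSO.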

[17] = ATG_Ets_CIS: Attagene CIS-FACTORIAL HepG2 Assay for human Erythroblast Transformation Specific (ETS) (AID 2282941); conditions: HepG2 ETS cis-reporter transcription, actives raise or lower the signal
In short: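 After transient cis-reporter transfection, HepG2 cells receive test chemical for 24 h. Reporter mRNA levels, measured by RT-PCR and capillary electrophoresis fluorescence, are analysed bidirectionally relative to the DMSO baseline.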

[18] = molecular target: Hepatocyte nuclear factor 3-beta (Homo sapiens) (UniProt Q9Y261); assay: ATG_FoxA2_CIS: Attagene CIS-FACTORIAL HepG2 Assay for human Forkhead box A2 (FOXA2) (AID 2282942); conditions: HepG2 cis-reporter transcription factor activity, 24 h; actives raise or lower the signal
Chain of Hepatocyte nuclear factor 3-beta (Homo sapiens) (Q9Y261 whole entry, looked up, the tested form may be a part): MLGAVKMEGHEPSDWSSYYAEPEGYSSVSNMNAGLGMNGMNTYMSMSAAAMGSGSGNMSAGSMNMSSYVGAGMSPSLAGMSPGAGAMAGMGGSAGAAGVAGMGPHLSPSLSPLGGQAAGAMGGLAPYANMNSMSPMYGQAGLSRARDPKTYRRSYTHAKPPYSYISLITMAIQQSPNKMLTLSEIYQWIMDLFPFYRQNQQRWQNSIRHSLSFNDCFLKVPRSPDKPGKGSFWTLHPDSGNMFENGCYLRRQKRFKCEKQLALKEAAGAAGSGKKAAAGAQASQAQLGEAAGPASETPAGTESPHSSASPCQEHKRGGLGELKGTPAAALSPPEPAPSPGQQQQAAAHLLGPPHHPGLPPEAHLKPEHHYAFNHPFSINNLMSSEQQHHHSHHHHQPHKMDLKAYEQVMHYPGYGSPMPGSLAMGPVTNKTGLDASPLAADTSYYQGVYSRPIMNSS
In short: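 Fluorescence signal of reporter cDNA fragments, separated by capillary electrophoresis, reflects endogenous transcription factor activity in transfected HepG2 after 24 h. Both increases and decreases fitted against DMSO.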

[19] = ATG_FoxO_CIS: Attagene CIS-FACTORIAL HepG2 Assay for human Forkhead box O (FoxO) (AID 2282943); conditions: HepG2 Attagene cis-reporter, FoxO element, mRNA; actives raise or lower the signal
In short: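 Endogenous transcription factor activity read from multiplexed cis-promoter reporter transcripts in transiently transfected HepG2, 24 h after dosing. Reporter RNA measured via RT-PCR plus capillary electrophoresis of FAM-labeled products; gain or loss relative to DMSO.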

[20] = ATG_GATA_CIS: Attagene CIS-FACTORIAL HepG2 Assay for human GATA Binding Protein (AID 2282944); conditions: HepG2 GATA cis-element reporter, Attagene multiplex mRNA; actives raise or lower the signal
In short: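 Read-out: fluorescent reporter mRNA fragments resolved by capillary electrophoresis after RT-PCR. Human liver HepG2 cells carried transiently transfected cis-regulated reporter constructs; chemicals incubated 24 h; gain or loss of signal fitted relative to DMSO.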

Measured: AC50

FC(F)(F)C(F)(F)C(F)(F)C(F)(F)C(F)(F)C(F)(F)C(F)(F)Br
inactive: all assays above

C=CC(F)(F)C(F)(F)C(F)(F)C(F)(F)C(F)(F)C(F)(F)C(F)(F)C(F)(F)F
inactive: all assays above

FC(F)(F)C(F)(F)C(F)(F)N(C(F)(F)C(F)(F)C(F)(F)F)C(F)(F)C(F)(F)C(F)(F)F
inactive: all assays above

C#C[C@]1(O)CC[C@H]2[C@@H]3CCc4cc(OC)ccc4[C@H]3CC[C@@]21C
active: [1] 5.4 nM | [4] 48.2 µM | [16] 9.35 nM
inactive: all other assays above

CCCCCCOC(=O)c1ccccc1
active: [6] 50.4 µM
inactive: all other assays above

CS(C)(=O)=O
inactive: all assays above
